As a reminder, the AC50 is the concentration giving half of the maximal activity seen.

SMILES strings stand for the structures. Values joined by “and” are separate entries in the source; they are usually repeats but may differ in a detail not shown here. Equal entries are not always repeated. Hit rate of the full screen: of about 16,000 compounds, about 5,700 (36%) were called active. Roughly 24% stayed inconclusive and do not appear here. The list shows a part of the results. Values without a mark were called inactive. The call rests on the fitted dose curve; in most records, active means well fitted curve in the direction sought with a large enough effect; inconclusive means small, poorly fitted or top-dose-only effect, or effect the other way; inactive means no such curve, though single readings can be large or run the other way.
On the % scale 0 is the no-effect control and ±100 the full control effect.

The target of the assay is Cytochrome P450 1A2 (Homo sapiens) (UniProt P05177). Briefly: Cytochrome panel assay with activity outcomes. The following applies: recombinant CYP, pro-luciferin dealkylation, luminescence, p450-cyp1a2; series mostly up to 57.1 µM; activity, negative = inhibition: at the top concentration.
Sequence of Cytochrome P450 1A2 (Homo sapiens) (P05177 whole entry, looked up): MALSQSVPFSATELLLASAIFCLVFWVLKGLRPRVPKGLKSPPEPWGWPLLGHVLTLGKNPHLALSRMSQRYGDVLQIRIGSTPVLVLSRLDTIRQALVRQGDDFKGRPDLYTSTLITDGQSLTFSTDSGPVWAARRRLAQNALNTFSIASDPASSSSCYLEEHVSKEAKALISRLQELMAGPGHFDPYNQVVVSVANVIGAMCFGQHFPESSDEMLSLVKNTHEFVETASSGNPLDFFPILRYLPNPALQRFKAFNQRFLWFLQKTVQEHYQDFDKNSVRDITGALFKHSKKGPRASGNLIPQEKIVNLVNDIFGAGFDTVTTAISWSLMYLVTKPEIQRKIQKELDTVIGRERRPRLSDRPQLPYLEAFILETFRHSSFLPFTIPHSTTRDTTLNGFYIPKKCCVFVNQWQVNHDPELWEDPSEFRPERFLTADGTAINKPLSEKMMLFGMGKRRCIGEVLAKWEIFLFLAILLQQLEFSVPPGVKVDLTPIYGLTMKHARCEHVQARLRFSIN
Consider `N=C(N)SCCN`, for which the “activity, negative = inhibition” value is -7.64%.
For `Cc1noc(C)c1C(=O)N1CCC2(CCCN(c3ccncc3)C2)CC1`, the “activity, negative = inhibition” value was 7.42%.
Regarding `COc1ccc(OC)c(NC(=O)C(CC(=O)O)NCc2ccco2)c1` (stereo not drawn), the “activity, negative = inhibition” value was -20.7%.
Same read-out and setting: the result for `CCN1C(=O)[C@H]2[C@H]3[C@H](O)[C@H](O)C/C(=N/O[C@@H]4O[C@@H](COC(C)=O)[C@@H](OC(C)=O)[C@@H](OC(C)=O)[C@H]4OC(C)=O)[C@H]3CC[C@@H]2C1=O` reads -5.44% [at 11.4 µM].
Turning to `O=C(c1cccc(F)c1)N1CCC2(CC1)CN(Cc1ccccc1)C2`, the AC50 entry was “inactive”.
Same read-out and setting: the same measure for `Cc1cc(C)c2c(SCc3ccc(Cl)cc3Cl)nc(N)nc2n1`: 3.16 µM (active); for `Nc1nc(SCCc2ccccc2)c2[nH]cnc2n1`: 3.16 µM (active); for `COc1ccc(CNc2nc(-c3c(C)noc3C)nc3ccccc23)c(OC)c1`: 0.794 µM (active).
Take `COc1ccc2nccc(C(=O)O)c2c1`: the activity, negative = inhibition is -5.66% [at 25.6 µM].
Consider `CN(C)c1ncc2nc(-c3cccs3)c(=O)n(-c3ccccc3)c2n1`, for which the AC50 was 31.6 µM (active).
On the same count and under the same terms, the result for `CCOc1ccc2c(c1)nc(SCC(=O)c1ccc(Br)s1)n2C` reads 2.24 µM (active); that for `COc1cccc(-c2cncnc2NCCc2cnc[nH]2)c1`, 0.398 µM (active); that for `CC(C)NC(=O)N1CC[C@@]2(CCCN(S(=O)(=O)c3ccccc3)C2)C1`, “inactive”.
`CCCOc1ccc(/C=C/C(=O)Nc2ccc([N+](=O)[O-])cc2C)cc1OC`: the AC50 entry was “inactive”.
For the compound `O=C(CSc1nnc(Cn2nnc3ccccc32)o1)Nc1cccc(Cl)c1`, the AC50 is 12.6 µM (active).
Turning to `CCOC(=O)C1CCCN(c2ncnc3c2cnn3-c2ccc(Cl)cc2)C1` (stereo not drawn), the AC50 is 8.91 µM (active).
On the same count and under the same terms, the same measure for `O=c1c(-c2ccccc2)nc2cnc(N3CCOCC3)nc2n1-c1ccccc1`: 12.6 µM (active).
In the case of `C#CCSc1nc(Cc2ccc(Cl)cc2)nc2ccccc12`, the AC50 was 1.26 µM (active).
The same measure, in the same setting: the same measure for `NC(=S)Nc1cccc2cccnc12`: 12.6 µM (active); for `Nc1c(-c2cccs2)cnn1-c1nc(-c2ccc(F)cc2)cs1`: 0.447 µM (active).
The same measure, in the same setting: the result for `CCC[C@H]1C(=O)N2C(N(C)C)=Nc3ccc(C)cc3N2C1=O` reads 1.58 µM (active).
In the case of `O=C(Nc1nc2ccccc2n1CCN1CCCCC1)C1CCCCC1`, the “activity, negative = inhibition” value was -14.4%.
The same measure, in the same setting: the result for `Cc1ccc(C2(C)NC(=O)N(CC(=O)Nc3cc(C)on3)C2=O)cc1` (stereo not drawn) reads 1.55%.
Consider `CCOc1ccc(CCNC(=O)CCCN2C(=O)c3ccccc3C2=O)cc1OCC`, for which the “activity, negative = inhibition” value was -7.98%.
The same measure, in the same setting: the result for `CN(C)CCCCN1CCc2c(n(C)c3ccccc23)C1=O` reads -14.1% [at 2.29 µM].
`N#Cc1cccc(-c2nc(N3CCNCC3)c3ccccc3n2)c1`: the AC50 was 2.51 µM (active).
As to `CCN(CC)S(=O)(=O)c1cc(C(=O)OC)ccc1Cl`, the AC50 is 22.4 µM (active).
On the same count and under the same terms, the same measure for `CCOC(=O)c1cc(C#N)c(Oc2ccccc2OC)nc1-c1ccccc1`: 0.708 µM (active).
As for `COc1cccc(Cn2c(=O)cnc3cnc(N(C)C)nc32)c1`, the AC50 was 6.31 µM (active).
As to `O=C(O)C1=C/C(=C(/c2ccccc2)c2cc(C(=O)O)c(O)c3ccccc23)c2ccccc2C1=O`, the activity, negative = inhibition is -21.5% [at 11.4 µM] and -13.1% [at 11.4 µM].
As to `CNc1ccnc(-c2c(C)noc2C)n1`, the AC50 was 1.26 µM (active).
Consider `COc1cccc2cc3c(=O)oc4ccccc4c3nc12`, for which the half-maximal activity concentration (AC50) is 0.0891 µM (active).
Still for that read-out and setting: the same measure for `Cc1ccc(C(=O)NCCNc2ccc(Cl)cc2[N+](=O)[O-])o1`: 2 µM (active).
For the compound `CN=C(N)/N=C(\N)Nc1cc2ccccc2c2ccccc12`, the AC50 was 0.251 µM (active).
Same read-out and setting: the same measure for `Cc1c(/C=N/NC(=O)c2ccc3c(c2)OCO3)cnn1C`: 14.1 µM (active).
Regarding `COc1cccc(C2C(C(=O)c3cc4ccccc4o3)=C(O)C(=O)N2c2cc(C)on2)c1OC` (stereo not drawn), the “activity, negative = inhibition” value is -22.3%.
Same read-out and setting: the same measure for `C=CC[C@@H]1C=C[C@@H](O/N=C\C[C@@H]2C=C[C@H](OC(C)=O)[C@H](COC(C)=O)O2)[C@@H](CO)O1`: -8.91% [at 11.4 µM]; for `COc1ccc(OC[C@@H](CO)OC)cc1`: -13.3% [at 11.4 µM].
Take `CN(C)CCCNc1c(C(=O)O)cnc2c1cnn2C`: the AC50 entry was “inactive”.
On the same count and under the same terms, the same measure for `C#CCN(C)CCCOc1ccc(Cl)cc1Cl`: 631 nM (active) and 158 nM (active).
For the compound `COC(=O)[C@@H]1[C@@H]2C[C@H]3c4[nH]c5ccccc5c4CCN3C[C@@H]2CC[C@@H]1OS(=O)(=O)O`, the activity, negative = inhibition is -10.3% [at 2.29 µM].
The same measure, in the same setting: the same measure for `COC(=O)C/C=C\[C@@H](C)[C@@H](/C=N\OC[C@@H]1O[C@H](c2ccccc2)C=C[C@@H]1Oc1ccc(OC)cc1)OC`: 10.1% [at 11.4 µM].
Regarding `CN1CCN(CCCN2c3ccccc3Sc3ccc(Cl)cc32)CC1`, the AC50 is 1 µM (active) and 2.51 µM (active).
As to `CC(=O)OC[C@H]1O[C@@H](O/N=C(\C)CCN2CCCc3nc(C)c(C)cc32)[C@H](OC(C)=O)[C@@H](OC(C)=O)[C@H]1OC(C)=O`, the activity, negative = inhibition was 0.931% [at 11.4 µM].
Turning to `N[C@@H](C(=O)O)c1cc(O)ccc1Cl`, the AC50 was 15.8 µM (active).
Still for that read-out and setting: the same measure for `Cc1noc(C)c1-c1nccc(Nc2ccc(F)cc2)n1`: 0.398 µM (active).
As for `Fc1cc2nc(-c3ccncc3)[nH]c2cc1F`, the AC50 is 2 µM (active).
Consider `CCOc1ccc(NCc2nnc(SCc3ccccc3Cl)n2-c2ccccc2)cc1`, for which the AC50 was 7.08 µM (active).
Still for that read-out and setting: the result for `CN(C)c1ccc(-c2nc(NC3CCNCC3)c3ccccc3n2)cc1` reads 15.8 µM (active).
As to `Cc1ccc(C)c2sc(NC(=O)c3ccc(N4CCCCC4)c([N+](=O)[O-])c3)nc12`, the “activity, negative = inhibition” value was 0.997%.
Take `CCc1ccc(OCCCC(=O)Nc2ccc(N3CCCCC3)cc2)cc1`: the “activity, negative = inhibition” value was -6.6%.
Regarding `CN(C)CCOC(=O)c1ccc(N)cc1`, the activity, negative = inhibition is 1.14% [at 11.4 µM].
`CCNc1ncc2nc(-c3ccccc3)c(=O)n(C3CC3)c2n1`: the AC50 is 2.51 µM (active).
As to `CC1(C)S[C@@H]2[C@H](NC(=O)C(N)c3ccccc3)C(=O)N2[C@H]1C(=O)O` (stereo partly drawn), the activity, negative = inhibition is -0.0503% [at 25.6 µM].
Consider `O=C(Nc1ccc(N=Nc2ccccc2)cc1)c1ccc(Cl)cc1Cl`, for which the “activity, negative = inhibition” value was 11.4%.
In the case of `O=C(O)Cc1c[nH]c2ccc(O)cc12`, the AC50 result was “inactive”.
Regarding `CCOCCCn1cnc2c([nH]c3cc(OC)ccc32)c1=O`, the AC50 was 2 µM (active).
Same read-out and setting: the result for `Cc1ccc2nc(Nc3nc(-c4ccccc4)cc(=O)[nH]3)nc(C)c2c1` reads 4.47 µM (active).

The values above are taken from PubChem BioAssay AID1851 (National Center for Advancing Translational Sciences (NCATS), 2009).
